In test [1] the target is Glutaminase kidney isoform, mitochondrial (Homo sapiens) (UniProt O94925). In words: qHTS for Inhibitors of Glutaminase (GLS): LOPAC Validation (AID 624146). Also: nearly all actives have a fitted effect of over 60% in size. Also: potency is read from the fitted curve at half-maximal effect. In outline: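 Two-point fluorescence kinetic (t0, 30 min RT) for hKGA; glutamate detected via glutamate oxidase–HRP–Amplex Red. Substrate: 1 mM L-glutamine solution; buffer 45 mM KH2PO4, pH 8.2.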
On the technique in general: Quantitative high-throughput screening tests each substance at several concentrations.

Test [2] in a line: qHTS of Trypanosoma Brucei Inhibitors: LOPAC Validation (AID 624147). In outline: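 Activity of T. brucei pyruvate kinase was followed by Kinase-Glo Plus luminescence after the enzyme reacted 45 min at room temperature with 130 uM ADP (final) and substrate. Test compounds were added before ADP at multiple concentrations.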
Test [3] has as its target Glucagon-like peptide 1 receptor (Homo sapiens) (UniProt P43220). The experiment in a line: qHTS of GLP-1 Receptor Agonists: LOPAC Validation (AID 624148).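 Also: higher luminescence signal means agonism.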 In outline: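 HEK293 cells stably co-expressing GLP-1R and a cAMP-responsive luciferase reporter, plated 12 hours before compound, then incubated 4-6 hr at 37 deg C. Luminescence read 12 min after detection reagent.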

Test [4] in a line: qHTS of Nrf2 Activators: LOPAC Validation (AID 624149). The procedure, abridged:
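Luciferase signal from ARE activation, read with Steady-Glo after 30 min at room temperature. Compounds were pin-transferred onto AREc32_Fluc cells (1000/well, OPTI-MEM/5% FBS, seeded overnight) and left 24 hr at 37 deg C.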

Test [5] in a line: HTS Assay for Allosteric Antagonists of the Human D2 Dopamine Receptor: Hit Validation in HTRF (AID 624455).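 Also: stable D1 dopamine receptor cell line scored for blocking the D1 response.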 The procedure, abridged: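 Inhibition of the D1-mediated response was measured by HTRF. Cells used were a line stably expressing the D1 dopamine receptor.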
For orientation: Time-resolved FRET reads energy transfer from a long-lived donor to a nearby acceptor.

Inconclusive results are not listed. The source made the active and inactive calls. Calls follow the shape of the dose curve; as a rule, active = well fitted curve in the direction sought with a large enough effect; inconclusive = small, poorly fitted or top-dose-only effect, or another doubt; inactive = no such curve, though single readings can be large; an effect the other way counts as inactive or inconclusive.

Glutaminase kidney isoform, mitochondrial (Homo sapiens), sequence (O94925 whole entry, looked up, canonical isoform): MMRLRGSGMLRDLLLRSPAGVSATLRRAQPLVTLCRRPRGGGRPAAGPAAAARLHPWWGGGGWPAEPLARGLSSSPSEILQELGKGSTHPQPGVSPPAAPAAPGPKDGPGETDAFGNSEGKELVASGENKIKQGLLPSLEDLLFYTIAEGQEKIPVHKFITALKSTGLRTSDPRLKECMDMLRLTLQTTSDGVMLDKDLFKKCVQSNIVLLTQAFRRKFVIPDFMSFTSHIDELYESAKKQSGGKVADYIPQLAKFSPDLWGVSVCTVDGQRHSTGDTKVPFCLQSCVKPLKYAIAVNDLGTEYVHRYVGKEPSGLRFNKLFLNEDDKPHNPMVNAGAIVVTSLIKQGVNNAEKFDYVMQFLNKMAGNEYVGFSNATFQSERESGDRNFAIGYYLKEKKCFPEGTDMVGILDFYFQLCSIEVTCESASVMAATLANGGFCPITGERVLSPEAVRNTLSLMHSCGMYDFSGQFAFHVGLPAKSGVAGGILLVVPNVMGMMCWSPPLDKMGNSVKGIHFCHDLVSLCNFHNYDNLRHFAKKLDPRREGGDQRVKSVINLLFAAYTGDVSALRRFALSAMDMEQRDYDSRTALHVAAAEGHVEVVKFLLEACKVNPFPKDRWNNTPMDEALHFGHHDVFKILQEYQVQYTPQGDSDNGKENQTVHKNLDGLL
Glucagon-like peptide 1 receptor (Homo sapiens), sequence (P43220 whole entry, looked up): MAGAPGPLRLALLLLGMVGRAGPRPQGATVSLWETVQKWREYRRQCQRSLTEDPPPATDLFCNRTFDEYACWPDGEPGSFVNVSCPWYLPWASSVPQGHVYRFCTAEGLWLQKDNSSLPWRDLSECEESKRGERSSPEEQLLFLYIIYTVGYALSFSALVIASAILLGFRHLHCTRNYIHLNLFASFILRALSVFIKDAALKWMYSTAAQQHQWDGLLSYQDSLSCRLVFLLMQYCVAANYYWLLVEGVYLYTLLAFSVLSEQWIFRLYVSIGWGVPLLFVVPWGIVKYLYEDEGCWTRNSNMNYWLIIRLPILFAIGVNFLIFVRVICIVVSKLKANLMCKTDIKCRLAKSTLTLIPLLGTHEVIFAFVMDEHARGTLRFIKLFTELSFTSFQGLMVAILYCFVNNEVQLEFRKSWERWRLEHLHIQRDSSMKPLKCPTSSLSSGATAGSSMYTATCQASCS

For the compound `CCOC(=O)c1ncn2c1[C@@H]1CCCN1C(=O)c1cc(OC)ccc1-2`, the Potency result in test [1], in test [2], in test [4] and in test [5] was “inactive” in each case. The compound was classed as inactive in test [3].
In the case of `CCCN1CCc2cccc3c2[C@H]1Cc1ccc(O)c(O)c1-3`, the Potency in test [1] was 1410 nM (active). Besides, the outcome in test [3] was inactive. The Potency result in test [4] is “inactive”.
Turning to `COc1cc(CC(C)N)c(OC)cc1I` (stereo not given), the Potency result in test [1], in test [2], in test [4] and in test [5] was “inactive” in each case. Also, the outcome in test [3] was inactive.
As to `CN(N=O)c1ccc(O)c(O)c1`, the Potency entry in test [1] and in test [4] was “inactive” each time. Besides, the compound was called inactive in test [3].
As to `CC(N)Cc1c[nH]c2ccc(OCc3cccs3)cc12` (stereo not given), the Potency entry in test [1], in test [2], in test [4] and in test [5] was “inactive” in each case. For the same compound, in test [3], the compound was classed as inactive.
With `N#CCCN`, the Potency result in test [1], in test [2], in test [4] and in test [5] was “inactive” in each case. In addition, the compound was classed as inactive in test [3].
For the compound `CN1CC[C@@]2(C)c3cc(OC(=O)Nc4ccccc4)ccc3N(C)[C@@H]12`, in test [1], the Potency is 1120 nM (active). Also, the Potency entry in test [2], in test [4] and in test [5] was “inactive” in each case. In addition, in test [3], the compound was called inactive.
`CCN1C[C@@]2(COC)C3[C@@H](OC)C4[C@@H]1C3([C@@H]1C[C@]3(O)[C@H](OC(=O)c5ccccc5)[C@@H]1[C@]4(OC(C)=O)[C@@H](O)[C@@H]3OC)[C@H](OC)C[C@H]2O`: the Potency entry in test [1], in test [2], in test [4] and in test [5] was “inactive” throughout. In test [3], the outcome was inactive.
Consider `CN(C(=O)Cc1ccc(Cl)c(Cl)c1)C(CN1CCCC1)c1cccc(OCC(=O)O)c1` (stereo not given), for which the Potency entry in test [1], in test [2], in test [4] and in test [5] was “inactive” in each case. For the same compound, the compound was called inactive in test [3].
Take `C/C(O)=C(\C#N)C(=O)Nc1cc(Br)ccc1Br`: the Potency entry in test [1], in test [2], in test [4] and in test [5] was “inactive” each time. For the same compound, the outcome in test [3] was inactive.
For `Cc1o[nH]c(=O)c1CC(N)C(=O)O` (stereo not given), the Potency result in test [1], in test [2], in test [4] and in test [5] was “inactive” in each case. In test [3], the result was inactive.
Turning to `c1ccc2c(N3CCNCC3)cccc2c1`, the Potency entry in test [2], in test [4] and in test [5] was “inactive” in each case. In addition, the result in test [3] was inactive.

These data come from PubChem BioAssay (NCATS).
